Cruzain noTriton – qHTS Assay for Promiscuous and Specific Inhibitors of Cruzain (without detergent); Cruzipain (Trypanosoma cruzi), P25779; purified cruzain, Z-FR-AMC fluorescence, no detergent; Potency, µM, without a hit: max response, negative = inhibition, usual class: inhibitors; hit rate 2.3% among 200,000;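 further: plate controls were enzyme without inhibitor for no effect and buffer without enzyme for full effect; nearly all actives have a fitted effect of over 40% in size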
Target sequence (P25779 123-467 limits assumed): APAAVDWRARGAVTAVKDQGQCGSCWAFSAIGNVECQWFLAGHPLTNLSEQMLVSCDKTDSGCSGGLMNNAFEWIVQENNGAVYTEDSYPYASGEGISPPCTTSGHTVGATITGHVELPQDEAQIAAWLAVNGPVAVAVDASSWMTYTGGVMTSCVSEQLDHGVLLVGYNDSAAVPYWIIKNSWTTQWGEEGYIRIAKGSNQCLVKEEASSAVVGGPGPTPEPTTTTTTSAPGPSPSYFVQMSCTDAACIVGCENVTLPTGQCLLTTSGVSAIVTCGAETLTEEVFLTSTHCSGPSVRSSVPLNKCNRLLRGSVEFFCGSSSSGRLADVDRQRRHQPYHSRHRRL
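Purified cruzain at 1.5 nM, pre-incubated 15 min with compound at room temperature in 100 mM sodium acetate pH 5.5, 5 mM DTT, 0.00005% Triton X-100. Reaction started with 2 uM Z-FR-AMC; AMC fluorescence increase over 60 s gives rate.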
Cruzain inh Det – qHTS Assay for Promiscuous and Specific Inhibitors of Cruzain (with detergent) | Cruzipain (Trypanosoma cruzi), P25779 | purified cruzain, Z-FR-AMC fluorescence, 0.01% Triton | Potency, µM, inactives show max response, negative = inhibition, hits mostly inhibitors | hit rate 0.43% among 200,000 | AID 1478, 2009;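 further: plate controls were neutral wells for no effect and buffer without enzyme for full effect; nearly all actives have a fitted effect of over 40% in size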
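Sodium acetate buffer (100 mM, pH 5.5) containing 5 mM DTT and 0.01% Triton X-100 hosted 1.5 nM cruzain and test compound for 15 min at room temperature. Cleavage of 2 uM Z-FR-AMC was then tracked by fluorescence.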
Starred values were filed as active, the others as inactive; ? = inconclusive. Sampled rows, rich in hits. Any-hit rate of the full collection: about 2.5%. The call rests on the fitted dose curve; in most records, active means well fitted curve in the direction sought with a large enough effect; inconclusive means small, poorly fitted or top-dose-only effect, or another doubt; inactive means no such curve, though single readings can be large; an effect the other way counts as inactive or inconclusive. Potency means the concentration at half of the fitted maximal effect.

SMILES	Cruzain noTriton	Cruzain inh Det
NC(=S)NNC(=O)Nc1ccc(Cl)c(Cl)c1	2µM*	3.2µM*
Cc1cc(C(=O)COC(=O)C2=COCCO2)c(C)n1-c1ccc2c(c1)OCO2	-14%	-3%
COc1ccccc1NC(=O)CSc1oc(-c2ccccc2)nc1S(=O)(=O)c1ccccc1	?	-6%
COc1ccc(-c2nn(-c3ccccc3)cc2C(=O)Nc2ccccc2OC)cc1	-3%	-3%
O=C(CSc1nc(-c2ccccc2)no1)N1CCCCC1	-6%	-2%
Cc1ccc(N/N=C(/Sc2nnnn2-c2ccccc2)C(=O)c2ccccc2)cc1	32µM*	-5%
CC1CCCCN1C(=O)c1ccc2c(c1)N(Cc1ccc(Cl)cc1)C(=O)c1ccccc1S2=O (stereo unspecified)	9%	2%
CCCc1nc2ccccc2c(=O)n1-c1cccc(OC)c1	1%	1%
CCOc1ccccc1NC(=O)Cn1nnc2sc3c(c2c1=O)CCC(C(C)(C)C)C3 (stereo unspecified)	-16%	-2%
CCOc1ccc(-c2cc3nc(C4CCN(C(=O)OC(C)(C)C)CC4)c(C(=O)Nc4cccc(Cl)c4C)cn3n2)cc1	7.9µM*	-5%
Oc1c(CN2CCc3ccccc3C2)cc(Cl)c2cccnc12	-5%	0%
Cc1cccc(C2(c3cccc(C)c3)OC(=O)c3ccccc32)c1	-5%	-3%
CC(C)CC(=O)Nc1cccc2c1C(=O)N(c1ccccc1)C2=O	-18%	-7%
Cc1ccccc1-c1cc(C(=O)Nc2sc(C)c(C)c2C(N)=O)c2ccccc2n1	20µM*	-15%
CC(=O)N1CCCc2cc(S(=O)(=O)NCc3ccc(OC(C)C)cc3)ccc21	-4%	1%
Clc1ccc(-n2c(Cc3ccccc3)nnc2SCc2nc(-c3cccs3)no2)cc1	13%	-10%
Cc1ccc2nc(NC(=O)CSc3nccn3Cc3ccccc3)sc2c1	-28%	-5%
O=C(Nc1nc2ccc(SC(F)F)cc2s1)c1ccc2c(c1)S(=O)(=O)c1ccccc1C2=O	5µM*	-5%
Cc1ccc(-c2cn(-c3ccc(Cl)cc3)c(S(=O)(=O)CC(=O)Nc3ccccc3)n2)cc1	16µM*	-18%
Cc1n[nH]c(=S)n1/N=C/c1ccccc1OCc1ccc(Cl)cc1Cl	16µM*	-1%
COc1cc(-c2nn3c(-c4ccccc4)nnc3s2)cc(OC)c1OC	?	3%
CCOC(=O)C1=C(N)n2c(s/c(=C\c3cccnc3)c2=O)=C(C(=O)OCC)C1c1cccnc1 (stereo unspecified)	?	-2%
COc1ccc(-c2ccc(C#N)c(OC(=O)c3c(Cl)cccc3Cl)n2)cc1	?	28µM*
CCOC(=O)c1cc(-c2ccccc2)sc1NC(=O)C(C)C	4%	-14%
Cc1ccc(Cl)cc1Nc1sc(C(=O)c2ccc(F)cc2)c(N)c1S(C)(=O)=O	-27%	-12%
SMILES	Cruzain noTriton	Cruzain inh Det
Nc1nnc(SCC(=O)NCCOc2ccccc2)s1	?	28µM*
Cc1[nH]n(C(N)=S)c(=O)c1C(c1ccccc1)C(C#N)C#N (stereo unspecified)	20%	1%
COc1ccc(-n2c(SCC(=O)Nc3ccc([N+](=O)[O-])cc3OC)nc3ccccc32)cc1	7.9µM*	-1%
Cc1cc(C(=O)CSc2nn3c(=O)c(C(C)(C)C)nnc3s2)c(C)n1-c1ccc(F)cc1	13µM*	2%
COC(=O)C1=CN(C)C=C(C(=O)OC)C1c1ccc(O)c(OC)c1	-2%	1%
Cc1c(Cl)c(S(N)(=O)=O)cc2c1=NC=NS=2(=O)O	9%	2%
CCCCOC(=O)/C(C#N)=C\c1ccc(-c2ccc(Cl)cc2)o1	0%	2%
O=C(CSc1nc2ccccc2n1Cc1cccc(C(F)(F)F)c1)NCc1ccccc1	?	-10%
COc1cccc(C(=O)c2sc(Nc3ccc(C)cc3C)c(S(=O)(=O)c3ccccc3)c2N)c1	7.9µM*	-4%
COc1cccc(NC(=O)C2C3CCC4C(CCC32)C4(Cl)Cl)c1 (stereo unspecified)	10%	-7%
COc1ccc(N2CCN(c3oc(-c4ccccc4C)nc3S(=O)(=O)c3ccccc3)CC2)cc1	13µM*	-4%
COc1ccc(S(=O)(=O)N2CCC(CN3C(=O)c4cccc5cccc(c45)C3=O)CC2)cc1	25µM*	-3%
CCC(C)Sc1nc2c(cnn2-c2ccccc2)c(=O)[nH]1 (stereo unspecified)	5%	2%
COc1ccc(/C=N/OCc2nc3c4c(ncn3n2)Oc2ccc3ccccc3c2C4c2ccccc2)cc1 (stereo unspecified)	1.6µM*	5%
COc1cccc2sc(NC(=O)CS(=O)(=O)c3ccc(C)cc3)nc12	?	-2%
COc1cccc(C2=NS(=O)(=O)N(C)C(C(=O)Nc3ccccc3SC)=C2)c1	13µM*	-1%
CCOc1ccccc1NC(=O)C(OC(=O)c1ccccc1NS(=O)(=O)c1cccs1)c1ccccc1 (stereo unspecified)	?	-2%
Cn1cc(Cl)c(C(=O)OCC(=O)Nc2nc(-c3ccc(Br)cc3)cs2)n1	32µM*	-6%
COc1ccc(C)cc1NC(=O)c1ccc(N(C)S(C)(=O)=O)cc1	-5%	-9%
CCOc1ccc(C(=O)NC(=S)Nc2ccc(NC(=O)CC)cc2)cc1[N+](=O)[O-]	?	-6%
CCNc1ccc(C(=O)N/N=C/c2c(C)nn(-c3ccccc3)c2N2CCCC2)cc1[N+](=O)[O-]	6%	-10%
COCCNC(=O)c1ccccc1NC(=O)c1nsc2ccccc12	?	-10%
CC(=O)c1c(N2CCCC2)[nH]c(-c2ccccc2)nc1=S	-6%	3%
COc1cccc2c1[C@H](CO)N1[C@H](C#N)[C@@H]3C[C@H](C(=O)O)[C@@H]([C@@H]1C2)N3C	-1%	0%
COc1ccc(C)cc1N(C(=O)c1ccccc1F)c1nc2ccccc2s1	1.6µM*	-5%
SMILES	Cruzain noTriton	Cruzain inh Det
COc1ccc(S(=O)(=O)c2c(Nc3ccc(F)cc3)sc(C(=O)c3ccc(C)cc3C)c2N)cc1	5µM*	-1%
Cc1ccc(-n2nnnc2SCc2nc3sc(C)c(C)c3c(=O)[nH]2)cc1	?	-1%
COC(=O)c1ccc(C23CC4(C2)[C@H](CN(C)[C@@H]4c2ccccc2)C3c2ccccc2)cc1 (stereo partly specified)	1%	-4%
Cc1nn(-c2nc3ccccc3s2)c(N)c1-c1ccccc1	?	-1%
COc1ccccc1CNC(=O)c1ccc2nc3[nH]c4ccccc4c3nc2c1	?	-3%
CC(=O)NCC(=O)OCC(=O)c1ccc(C)cc1	6%	7%
COc1cccc(C(=O)Nc2nc(-c3ccc(Br)cc3)ns2)c1	25µM*	-2%
Nc1nc2nccc(-c3ccc(Cl)cc3)n2n1	-75%	25µM*
